Where “and” joins values, the source holds several entries; their conditions need not be identical. Identical values can stand only once. Records with an inconclusive call do not appear. Calls of active or inactive are those of the source. Calls come from the whole dose curve; as a rule, active = well fitted inhibition curve with a large enough effect; inconclusive = small, poorly fitted or top-dose-only effect; inactive = flat fitted curve, though single readings scatter.
Experiments:
[1] = test system: CRL-7250; experiment: Cytotoxic Profiling of Annotated Libraries Using Quantitative High-Throughput Screening (AID 1296008); conditions: Five cell lines viability, CellTiter-Glo ATP luminescence, 48-72 h; max response: hits give low values; note: potency is the fitted concentration of half-maximal effect; for max response: % is set by controls: 0 for no effect and ±100 for the full control effect
Summary of the method: (§1)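 Cytotoxicity was measured as CellTiter-Glo ATP luminescence, read after 10 min at room temperature. Compound treatment of the cells lasted 48 or 72 hr at 37 degrees Celsius in a qHTS format.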

[2] = test system: HEK293; experiment: as above; conditions: Five cell lines viability, CellTiter-Glo ATP luminescence, 48-72 h; max response: hits give low values
Summary of the method: as §1

[3] = test system: HaCat; experiment: as above; conditions: Five cell lines viability, CellTiter-Glo ATP luminescence, 48-72 h; max response: hits give low values
Summary of the method: as §1

[4] = test system: KB-3-1; experiment: as above; conditions: Five cell lines viability, CellTiter-Glo ATP luminescence, 48-72 h; max response: hits give low values
Summary of the method: as §1

[5] = test system: NIH3T3; experiment: as above; conditions: Five cell lines viability, CellTiter-Glo ATP luminescence, 48-72 h; max response: hits give low values
Summary of the method: as §1

[6] = test system: HACAT; experiment: qHTS assay to identify novel small-molecules to repurpose for Merkel cell carcinoma treatment (AID 1296009); conditions: MCC and control cell lines, CellTiter-Glo viability, 72 h; at 44.8 µM (top of the series) unless noted
Summary of the method: (§2)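 72 hr, 37 degree celsius; NPC 8-pt / MIPE 11-pt dose response; compound pinned in DMSO; CellTiter-Glo, 10 min RT, luminescence; normalized to no-cell and DMSO controls.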

[7] = test system: N140; experiment: qHTS profiling for inhibitors of Plasmodium falciparum proliferation (AID 504749); note: potency is the fitted concentration of half-maximal effect; conditions: P. falciparum in erythrocytes, SYBR Green DNA, 72 h; series mostly up to 28.7 µM
Summary of the method: (§3)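 Infected RBCs, 0.3% parasitemia/2.5% Hct final; cpd 72 h, 37 C, 5% CO2; lysis buffer with saponin/triton/SYBR Green I, o/n RT dark; FI 485/535; norm. to artemisinin (0.29 uM) and DMSO.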

[8] = test system: P93_24; experiment: as above; conditions: P. falciparum in erythrocytes, SYBR Green DNA, 72 h; series mostly up to 28.7 µM
Summary of the method: as §3

[9] = test system: P94_40; experiment: as above; conditions: P. falciparum in erythrocytes, SYBR Green DNA, 72 h; series mostly up to 28.7 µM
Summary of the method: as §3

[10] = test system: PAD; experiment: as above; conditions: P. falciparum in erythrocytes, SYBR Green DNA, 72 h; series mostly up to 28.7 µM
Summary of the method: as §3

[11] = test system: PC15; experiment: as above; conditions: P. falciparum in erythrocytes, SYBR Green DNA, 72 h; series mostly up to 28.7 µM
Summary of the method: as §3

[12] = test system: PC26; experiment: as above; conditions: P. falciparum in erythrocytes, SYBR Green DNA, 72 h; series mostly up to 28.7 µM
Summary of the method: as §3

[13] = test system: PC49; experiment: as above; conditions: P. falciparum in erythrocytes, SYBR Green DNA, 72 h; series mostly up to 28.7 µM
Summary of the method: as §3

[14] = test system: SC27B; experiment: as above; conditions: P. falciparum in erythrocytes, SYBR Green DNA, 72 h; series mostly up to 28.7 µM
Summary of the method: as §3

[15] = test system: TAB109; experiment: as above; conditions: P. falciparum in erythrocytes, SYBR Green DNA, 72 h; series mostly up to 28.7 µM
Summary of the method: as §3

[16] = test system: TAB113; experiment: as above; conditions: P. falciparum in erythrocytes, SYBR Green DNA, 72 h; series mostly up to 28.7 µM
Summary of the method: as §3

[17] = test system: TAB165; experiment: as above; conditions: P. falciparum in erythrocytes, SYBR Green DNA, 72 h; series mostly up to 28.7 µM
Summary of the method: as §3

[18] = test system: W2; experiment: as above; conditions: P. falciparum in erythrocytes, SYBR Green DNA, 72 h; series mostly up to 28.7 µM
Summary of the method: as §3

[19] = test system: HEK293T; experiment: qHTS assay to identify novel small-molecules to repurpose for Merkel cell carcinoma treatment (AID 1296009); conditions: MCC and control cell lines, CellTiter-Glo viability, 72 h; at 44.8 µM (top of the series)
Summary of the method: as §2
Note: nearly all actives have a fitted effect of over 60% in size.

Cc1ccc2c(c1)C1CN(C)CCC1N2 (stereo unspecified)
inactive: max response [1] -0.945% | max response [2] 1.62% | outcome [3] | max response [4] -4.81% | outcome [5] | outcome [6] inactive [at 17.4 µM]

Cc1ncc(CNC(=O)N(CCCl)N=O)c(N)n1
inactive: Potency [7] | Potency [8] | Potency [9] | Potency [10] | Potency [11] | Potency [12] | Potency [13] | Potency [14] | Potency [15] | Potency [16] | Potency [17] | Potency [18] | max response [1] 0.0102% | max response [2] 2.72% | max response [4] 2.09% | max response [5] -2.43%

O=C(NC(O)C(Cl)(Cl)Cl)NC(O)C(Cl)(Cl)Cl (stereo unspecified)
inactive: Potency [7] | Potency [8] | Potency [9] | Potency [10] | Potency [11] | Potency [12] | Potency [13] | Potency [14] | Potency [15] | Potency [16] | Potency [17] | Potency [18] | max response [1] 1.53% | max response [2] 0.365% | outcome [3] | max response [4] 2.53% | outcome [5] | outcome [6]

CC[C@@H](CO)NC(=O)[C@@H]1C=C2c3cccc4c3c(cn4C)C[C@H]2N(C)C1
inactive: max response [1] 4.07% | max response [2] -25.3% | outcome [3] | max response [4] -9.77% | max response [5] 2.49% | outcome [6]

CC[C@@H](CO)NC(=O)[C@@H]1C=C2c3cccc4[nH]cc(c34)C[C@H]2N(C)C1
inactive: Potency [7] | Potency [8] | Potency [9] | Potency [10] | Potency [11] | Potency [12] | Potency [13] | Potency [14] | Potency [15] | Potency [16] | Potency [17] | Potency [18] | max response [1] -1.45% | max response [2] -3.34% | max response [3] -5.68% | max response [4] 37.2% | max response [5] -3.83%

Nc1ccncc1
inactive: Potency [7] | Potency [8] | Potency [9] | Potency [10] | Potency [11] | Potency [13] | Potency [14] | Potency [15] | Potency [16] | Potency [17] | Potency [18] | max response [1] 4.16% | max response [2] -0.798% | outcome [3] | max response [4] 14.9% | max response [5] 2.18% | outcome [6]

CC(CCc1ccccc1)NC(C)C(O)c1ccc(O)cc1 (stereo unspecified)
inactive: Potency [10] | Potency [13] | Potency [14] | Potency [16] | max response [1] -12.9% | max response [2] -17.5% | outcome [3] | max response [4] -11.3% | max response [5] -21.3% | outcome [6]
active: Potency [18] 4.26 µM

CCC(C(N)=O)N1CCCC1=O (stereo unspecified)
inactive: Potency [7] | Potency [8] | Potency [9] | Potency [10] | Potency [11] | Potency [12] | Potency [13] | Potency [14] | Potency [15] | Potency [16] | Potency [17] | max response [1] -0.833% | max response [2] -1.93% | outcome [3] | max response [4] -5.57% | outcome [5] | outcome [6]

CC(C)(N)Cc1ccc(Cl)cc1
inactive: Potency [8] | Potency [9] | Potency [10] | Potency [11] | Potency [13] | Potency [14] | Potency [15] | Potency [16] | Potency [17] | max response [1] 0.791% | max response [2] 3.33% | outcome [3] | max response [4] -1.79% | outcome [5] | outcome [6]

Clc1ccc(CCC(Cn2ccnc2)Sc2c(Cl)cccc2Cl)cc1 (stereo unspecified)
active: Potency [2] 26.4 µM
inactive: max response [1] -0.661% | max response [4] 1.06% | max response [5] -8.13% and -9.95%

O=c1oc2ccccc2c(O)c1C(CC(O)c1ccc(-c2ccc(Br)cc2)cc1)c1ccccc1 (stereo unspecified)
inactive: max response [1] 0.6% | outcome [2] | max response [3] 4.03% | max response [4] 0.095% | max response [5] 0.0262% | outcome [19]

C#CCOC(C(=O)OCCN(C)C)(c1ccccc1)c1ccccc1
inactive: Potency [7] | Potency [9] | Potency [10] | Potency [11] | Potency [12] | Potency [13] | Potency [14] | Potency [16] | Potency [17] | max response [1] -6.32% | max response [2] -8.54% | outcome [3] | max response [4] -0.159% | outcome [5] | outcome [6]

NCCc1cc(O)c(O)cc1O
inactive: Potency [7] | Potency [8] | Potency [9] | Potency [10] | Potency [11] | Potency [12] | Potency [13] | Potency [14] | Potency [16] | Potency [17] | Potency [18] | max response [1] 3.51% | outcome [2] | outcome [3] | max response [4] 9.04% | outcome [5] | outcome [6] | outcome [19]

— PubChem BioAssay (NCATS)
